Screening data as filed in PubChem BioAssay.
The entries come from a sample that favours hits as a whole.
TDP1 cell CPT: growth inhibition of DT40 Tdp1-/-;hTDP1 cells with camptothecin (screen for TDP1 inhibitors) | chicken DT40 Tdp1-/-;hTDP1 cells + 20 nM CPT, ATP luminescence, 48 h | hit rate 12% among 420,000 | AID 686979 | Potency, µM (series often up to 46.2 µM), inactives show at the highest dose activity change, negative = growth inhibition, actives largely listed as inhibitors; also: potency is read from the fitted curve at half-maximal effect; nearly all actives have a fitted effect of over 55% in size
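Chicken DT40 Tdp1-/- cells stably complemented with human TDP1 were seeded at 400 cells/well in medium containing 20 nM camptothecin, exposed to pin-transferred compounds, and grown at 37 °C for at least 48 hr. Viability was read as ATP luminescence.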
IL-1B inflam inh: inhibitors of inflammasome signaling (IL-1 beta secretion); THP-1 LPS/ATP IL-1B secretion, AlphaLISA, 16 h; active compounds read low; hit rate 4.7% among 360,000; activity change, % at 57.5 µM; AID 743279; in the data active = activity change below about -50%; inconclusive = mostly about -30% to -49%
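Secreted IL-1B measured by AlphaLISA bead assay after 16 h compound exposure of THP-1 cells; compounds (final up to 57.5 uM) added 1 h before LPS (250 ng/mL) and ATP (1.25 mM) stimulation; lower signal means less secretion.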
HT1080 IDH1KD tx: kills HT-1080 cells with IDH1 knockdown. HT-1080 IDH1 knockdown viability, ATP luminescence, 48 h. Potency, µM (top dose mostly 46.1 µM), without a hit: at the highest dose activity, negative = toxicity, usual class: cytotoxic. hit rate 2% among 360,000. AID 686971;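 also: potency is read from the fitted curve at half-maximal effect; 0% = DMSO wells and -100% = cell-free medium wells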
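Viability of IDH1-knockdown HT-1080 fibrosarcoma cells was assessed by CellTiter-Glo after 48 h at 37 °C with titrated compound; concentration-effect curves were classified by fit quality and response size.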
ALOX12 inh: inhibitors of human 12S-lipoxygenase ALOX12. hit rate 1.1% among 580,000. AID 1671190. purified 12hLO, xylenol orange hydroperoxide absorbance. Potency, µM (doses to about 108 µM), without a hit: top-dose activity change, negative = inhibition, actives largely listed as inhibitors. P18054; also: potency is read from the fitted curve at half-maximal effect
Target sequence (P18054 whole entry, looked up): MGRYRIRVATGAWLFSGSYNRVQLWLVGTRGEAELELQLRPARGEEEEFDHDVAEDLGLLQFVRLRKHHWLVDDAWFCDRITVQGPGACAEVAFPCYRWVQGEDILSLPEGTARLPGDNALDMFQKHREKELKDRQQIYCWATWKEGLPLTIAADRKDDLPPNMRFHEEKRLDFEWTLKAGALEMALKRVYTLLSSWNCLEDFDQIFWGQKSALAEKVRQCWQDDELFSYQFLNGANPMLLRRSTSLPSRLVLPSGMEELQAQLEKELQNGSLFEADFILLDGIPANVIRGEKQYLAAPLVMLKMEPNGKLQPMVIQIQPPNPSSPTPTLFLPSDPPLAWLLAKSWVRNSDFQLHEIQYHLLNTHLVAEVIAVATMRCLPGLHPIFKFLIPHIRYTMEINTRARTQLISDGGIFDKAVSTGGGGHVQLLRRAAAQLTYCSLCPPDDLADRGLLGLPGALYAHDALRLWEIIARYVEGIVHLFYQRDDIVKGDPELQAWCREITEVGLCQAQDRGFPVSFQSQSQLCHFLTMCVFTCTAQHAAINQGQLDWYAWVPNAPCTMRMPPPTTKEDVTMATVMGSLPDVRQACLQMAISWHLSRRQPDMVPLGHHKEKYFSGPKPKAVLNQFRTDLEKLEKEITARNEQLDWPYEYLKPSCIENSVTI
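Hydroperoxide product was detected by ferrous iron/xylenol orange as the 573 to 405 nm absorbance ratio. Arachidonic acid at 40 uM (final) was turned over for 30 min at room temperature by 150 nM human 12hLO, pH 7.0 Hepes buffer, after 15 min compound preincubation.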
HT1080-NT tox: kills 2HG-producing HT-1080-NT fibrosarcoma cells. hit rate 1.6% among 360,000. HT-1080-NT fibrosarcoma viability, CellTiter-Glo ATP luminescence, 48 h. Potency, µM (titrated, usually from 46.1 µM), for inactives: at the top dose activity, negative = less viability, hits mostly cytotoxic. AID 686970;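 also: NT is the 2HG producing partner of a matched IDH1 knockdown line; potency is read from the fitted curve at half-maximal effect; 0% = DMSO-treated cells and -100% = media-only wells without cells; nearly all actives have a fitted effect of over 55% in size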
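A 48-hour cytotoxicity screen used HT-1080-NT cells plated 2 hours before compound delivery. ATP-based CellTiter-Glo luminescence measured viability, normalized to DMSO and no-cell controls.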
DT40 TDP1 no CPT: qHTS for Inhibitors of human tyrosyl-DNA phosphodiesterase 1 (TDP1): qHTS in cells in absence of CPT; Potency, µM (top dose mostly 46.2 µM), for inactives: at the top dose activity change, negative = growth inhibition, usual class: inhibitors; hit rate 15% among 420,000; DT40 Tdp1-/- hTDP1 cells, no CPT, ATP luminescence, 48 h; also: potency is read from the fitted curve at half-maximal effect; nearly all actives have a fitted effect of over 55% in size
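No-CPT arm: Tdp1-/-;hTDP1 DT40 cells (400/well) plus compounds, incubated ≥48 hr at 37 °C. Readout CellTiter-Glo luminescence.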
Starred values were filed as active, the others as inactive; ? = inconclusive; · = not tested or not shown; [ ] = another dose, or the depositor's remark. Unless noted, calls follow the shape of the dose curve; as a rule, active = well fitted curve in the direction sought with a large enough effect; inconclusive = small, poorly fitted or top-dose-only effect, or another doubt; inactive = no such curve, though single readings can be large; an effect the other way counts as inactive or inconclusive. Unless noted, % is scaled to controls: 0 for no effect and ±100 for the full control effect.

SMILES	TDP1 cell CPT	IL-1B inflam inh	HT1080 IDH1KD tx	ALOX12 inh	HT1080-NT tox	DT40 TDP1 no CPT
CCOC(=O)c1sc2c(c1C)C(c1cccs1)C1=C(CCCC1=O)N2 (stereo unspecified)	?	-4	?	-3%	-21%	16µM*
CCOC(=O)C1=C(c2ccccc2)NC(=O)NC1c1ccc(O)c(Cl)c1 (stereo unspecified)	?	·	13µM*	-16%	12µM*	?
CC(C)Cn1c(SC(C)C(=O)Nc2ccc3c(c2)OCO3)nc2cc(Cl)ccc2c1=O (stereo unspecified)	·	·	·	1%	·	·
CCOc1cc(C(=O)Nc2ccc3c(c2)OCO3)ccc1OC(F)F	15µM*	-65*	-14%	7%	-11%	11µM*
COc1ccc(-n2c(-c3cc(-c4ccccc4)sc3N)n[nH]c2=S)cc1	?	78	?	0%	16µM*	16µM*
CCOc1ccc(CC(=O)N2CCC3(CC2)CC(O)CCO3)cc1 (stereo unspecified)	·	·	·	10%	·	·
CCc1nc(-c2c3n(c(=O)n(CC(=O)Nc4ccc(F)cc4F)c2=O)CCCCC3)no1	·	·	·	-1%	·	·
Cc1ccc(S(=O)(=O)Cc2nc(-c3ccc(C(=O)NCCN(C)C)cc3)oc2C)cc1	·	·	·	8%	·	·
CCCCC(=O)Nc1nc(-c2ccc(S(=O)(=O)N3CCOCC3)cc2)cs1	?	-6	-25%	-12%	?	18µM*
CCN(CC)c1ccc(C(=O)Nc2ccccc2)cc1[N+](=O)[O-]	-6%	-96*	-18%	-38%	-8%	?
CCOC(=O)N1CCN(c2ncnc3scc(-c4ccccc4)c23)CC1	15µM*	-1	-26%	5%	-3%	8.2µM*
COc1ccc(C(=O)/C=C(\N)C(F)(F)F)c(O)c1	-23%	0	6%	40µM*	1%[9.24 µM]	-17%
O=[N+]([O-])c1ccc(NCCCNS(=O)(=O)c2ccc(Cl)cc2)c(Cl)c1	21µM*	1	-10%	-21%	-11%	21µM*
Cc1ccc(-c2nc3ccccn3c2Nc2ccccc2)o1	-21%	-16	-19%	-22%	-1%	?
CC1CCCCN1S(=O)(=O)c1ccc(NC(=O)c2cccs2)cc1 (stereo unspecified)	?	?	-1%	10%	?	?
COC(=O)c1cccc(C(=O)NCC2CCC2)c1	·	·	·	23%	·	·
Cc1ccc2nc(-c3cccc(S(=O)(=O)N4CCCC4)c3)cn2c1	-5%	5	-3%	19%	0%	-3%
CC(C)C(=O)NCC(C)(C)CNC(=O)C(C)C	·	·	·	-1%	·	·
S=C(Nc1ccccc1)Nc1ccc(Cl)cn1	23µM*	0	-21%	·	20%	5.8µM*
O=c1c2cnc3nc(C(F)(F)F)nn3c2ccn1-c1ccc(F)c(F)c1	·	·	·	0%	·	·
COc1cccc(CSc2nc3ccccc3cc2C=O)c1	1.2µM*	49	21µM*	12%	18µM*	1µM*
O=C(/C=C/c1ccc(F)cc1)Nc1nc2n(n1)C(c1ccc(Cl)cc1)C=C(c1ccccc1)N2 (stereo unspecified)	?	·	·	-1%	·	15µM*
COC(=O)[C@@]12C[C@@H](CC(=O)N3CCCC3)C(=O)N(Cc3cccc4ccccc34)C1=CCC(C)(C)C2	?	-22	-27%	8%	?	?
COC(=O)c1ccc(C2C(C#N)=C(C)NC3=C2C(=O)CC(C)(C)C3)cc1 (stereo unspecified)	-22%	23	10%	-5%	2%	-21%
Cc1cccc(CNc2nc(-c3ccoc3)nc3ccccc23)c1	?	·	·	?	·	21µM*
SMILES	TDP1 cell CPT	IL-1B inflam inh	HT1080 IDH1KD tx	ALOX12 inh	HT1080-NT tox	DT40 TDP1 no CPT
Cc1cc(Cl)c2oc(C(=O)NCC(C)(C)N3CCOCC3)c(C)c2c1	23µM*	50	10%	-23%	5%	?
COC(=O)c1c(NC(=O)c2ccccc2OC)sc(C(=O)N2CCOCC2)c1C	?	-60*	9%	13%	5%	15µM*
CCS(=O)(=O)N1CCc2cc(C(=O)N3CCN(c4cccc(C(F)(F)F)c4)CC3)ccc21	?	·	·	?	·	23µM*
CCCCCC(=O)N1C[C@@H](n2cc(C3CC3)nn2)[C@H](O)C[C@@H]1c1ccc(C)cc1	?	4	-12%	?	-5%	13µM*
O=C(CSc1n[nH]c(-c2ccncc2)n1)Nc1ccccn1	-5%	39	-4%	?	-2%	?
COc1ccc(OC)c(/C=C/C(=O)N2CCCc3ccccc32)c1	-26%	-77*	-1%	-17%	-11%	?
COc1cccc(CCNC(=O)c2c(C)noc2-c2cc(OC)c(OC)c(OC)c2)c1	·	·	·	19%	·	·
Clc1ccc(-c2nn3c(-c4ccccc4)nnc3s2)cc1	?	-8	2%	-12%	-19%	-6%
CCN(CC)c1cc2c(cc1F)c(=O)c(S(=O)(=O)c1cc(C)ccc1C)cn2Cc1ccccc1	?	·	·	?	·	18µM*
COc1ccc(C(=O)NCCC2CCN(C(=O)Nc3ccc(C)cc3)CC2)cc1OC	·	·	·	44%	·	·
CC(NCC(=O)Nc1ccccc1C(=O)NC1CC1)c1ccc(Cl)cc1 (stereo unspecified)	?	?	-12%	-5%	-1%	12µM*
COc1cc(C(C)=O)ccc1OCC(O)CN(C)Cc1sccc1C (stereo unspecified)	·	·	·	-9%	·	·
COC(=O)C1=CN(c2ccc(F)cc2)C(N)=C(C#N)C1c1cccc(OC)c1OC (stereo unspecified)	?	-18	0%	?	1%	?
C=CC[C@H]1CC(C)=C[C@H](CC=C)N1	13%	14	11%	?	5%	1%
O=C(COC(=O)c1ccc(Br)o1)Nc1cccc(S(=O)(=O)N2CCCCC2)c1	-3%	-6	-2%	?	1%	-15%
O=C(CSc1nncc(=O)[nH]1)NCc1ccccc1	21µM*	6	?	?	25%	?
Cc1cccc(NS(=O)(=O)c2ccc3nc(-c4ccccc4)[nH]c3c2)c1C	16µM*	-13	?	-5%	-23%	16µM*
Cn1cccc1C(=O)N1CCC(N2CC3CC(C2)[C@H]2CCCC(=O)N2C3)CC1 (stereo partly specified)	·	·	·	3%	·	·
